Source: publication PMC7862700, “An all-to-all approach to the identification of sequence-specific readers for epigenetic DNA modifications on cytosine”

What was measured:
Assay in all cases: DAPPL (digital affinity profiling via proximity ligation, sequencing); 10 mM Tris-HCl pH 7.5, 50 mM NaCl, 1 mM DTT, 4% glycerol, room temperature, 30 min; GST-TFs on glutathione beads, 16-mer random dsDNA library, 0.1% formaldehyde crosslink after washing; high values mean tight binding
Conditions in all cases: protein: recombinant; tags: N-terminal GST; dsDNA, one strand shown
[1] = target: T1, FLI1 (Homo sapiens, UniProt Q01543 1-452)
T1 sequence: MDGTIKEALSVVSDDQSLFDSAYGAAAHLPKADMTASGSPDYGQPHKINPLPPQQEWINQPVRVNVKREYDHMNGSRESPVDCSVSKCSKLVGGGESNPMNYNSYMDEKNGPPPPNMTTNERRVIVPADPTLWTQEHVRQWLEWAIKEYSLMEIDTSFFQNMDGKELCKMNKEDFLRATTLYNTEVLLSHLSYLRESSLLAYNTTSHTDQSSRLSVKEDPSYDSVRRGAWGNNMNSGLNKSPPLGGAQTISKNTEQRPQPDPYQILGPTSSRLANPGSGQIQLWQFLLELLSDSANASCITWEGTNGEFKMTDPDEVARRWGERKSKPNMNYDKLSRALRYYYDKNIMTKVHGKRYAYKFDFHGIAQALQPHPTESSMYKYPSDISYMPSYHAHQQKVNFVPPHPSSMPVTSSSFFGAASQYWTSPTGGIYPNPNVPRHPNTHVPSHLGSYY
Outline: (§1)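 After expression in yeast as GST fusions, human transcription factors were bound to glutathione beads, DNA-barcoded and mixed with a tag-only sample. The pools were incubated with 200 nmole of a 16-mer random double-stranded DNA library in Tris/NaCl/DTT/glycerol buffer (30 min, room temperature), washed and crosslinked with 0.1% formaldehyde. Proximity ligation with BsaI/T4 ligase ran for 1 h at 37 °C, before PCR amplification and sequencing on an Illumina NextSeq500. Binding signal is a hexamer's read frequency for a factor divided by its frequency for the tag-only sample.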

[2] = target: T2, ELK1 (Homo sapiens, UniProt P19419 1-428)
T2 sequence: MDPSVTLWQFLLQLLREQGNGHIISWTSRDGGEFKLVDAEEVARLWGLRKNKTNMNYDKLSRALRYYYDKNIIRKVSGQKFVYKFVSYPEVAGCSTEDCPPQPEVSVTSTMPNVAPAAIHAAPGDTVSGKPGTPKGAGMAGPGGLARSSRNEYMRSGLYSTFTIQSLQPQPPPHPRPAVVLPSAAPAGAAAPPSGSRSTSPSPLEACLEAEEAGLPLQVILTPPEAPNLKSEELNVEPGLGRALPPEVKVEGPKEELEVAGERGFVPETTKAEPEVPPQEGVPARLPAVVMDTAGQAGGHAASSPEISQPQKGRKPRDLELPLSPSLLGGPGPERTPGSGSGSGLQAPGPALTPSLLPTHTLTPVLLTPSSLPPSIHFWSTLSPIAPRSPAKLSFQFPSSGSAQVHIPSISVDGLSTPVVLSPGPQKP
Outline: as §1

[3] = target: T3, GABPA (Homo sapiens, UniProt Q06546 1-454)
T3 sequence: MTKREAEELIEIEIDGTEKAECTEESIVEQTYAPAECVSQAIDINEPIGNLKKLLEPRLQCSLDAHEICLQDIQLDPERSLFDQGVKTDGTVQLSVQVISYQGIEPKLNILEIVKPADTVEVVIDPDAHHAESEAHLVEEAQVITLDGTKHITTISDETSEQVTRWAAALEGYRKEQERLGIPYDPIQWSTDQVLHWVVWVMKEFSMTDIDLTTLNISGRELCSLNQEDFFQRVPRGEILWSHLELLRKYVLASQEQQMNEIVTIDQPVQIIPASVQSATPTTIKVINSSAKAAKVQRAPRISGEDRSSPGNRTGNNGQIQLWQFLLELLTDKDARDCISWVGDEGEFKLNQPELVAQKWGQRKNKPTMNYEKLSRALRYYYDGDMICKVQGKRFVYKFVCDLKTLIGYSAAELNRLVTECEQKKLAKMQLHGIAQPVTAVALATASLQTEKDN
Outline: as §1

[4] = target: T4, ERG (Homo sapiens, UniProt P11308 1-479)
T4 sequence: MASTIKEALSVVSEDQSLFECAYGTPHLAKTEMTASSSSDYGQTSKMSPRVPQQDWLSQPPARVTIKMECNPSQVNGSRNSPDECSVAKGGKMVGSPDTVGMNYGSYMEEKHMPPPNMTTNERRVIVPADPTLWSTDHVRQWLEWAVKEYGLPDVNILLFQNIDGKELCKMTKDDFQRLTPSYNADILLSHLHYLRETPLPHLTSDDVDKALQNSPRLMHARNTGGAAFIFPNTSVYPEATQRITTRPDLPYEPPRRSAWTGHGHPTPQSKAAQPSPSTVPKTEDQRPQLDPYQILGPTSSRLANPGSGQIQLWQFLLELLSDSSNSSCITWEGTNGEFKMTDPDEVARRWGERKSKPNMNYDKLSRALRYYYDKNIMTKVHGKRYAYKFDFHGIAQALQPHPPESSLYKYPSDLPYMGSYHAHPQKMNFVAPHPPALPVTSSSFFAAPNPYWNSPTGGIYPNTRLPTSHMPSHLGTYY
Outline: as §1

[5] = target: ELF1 (Homo sapiens, UniProt P32519 1-619)
Sequence of ELF1 (P32519 whole entry): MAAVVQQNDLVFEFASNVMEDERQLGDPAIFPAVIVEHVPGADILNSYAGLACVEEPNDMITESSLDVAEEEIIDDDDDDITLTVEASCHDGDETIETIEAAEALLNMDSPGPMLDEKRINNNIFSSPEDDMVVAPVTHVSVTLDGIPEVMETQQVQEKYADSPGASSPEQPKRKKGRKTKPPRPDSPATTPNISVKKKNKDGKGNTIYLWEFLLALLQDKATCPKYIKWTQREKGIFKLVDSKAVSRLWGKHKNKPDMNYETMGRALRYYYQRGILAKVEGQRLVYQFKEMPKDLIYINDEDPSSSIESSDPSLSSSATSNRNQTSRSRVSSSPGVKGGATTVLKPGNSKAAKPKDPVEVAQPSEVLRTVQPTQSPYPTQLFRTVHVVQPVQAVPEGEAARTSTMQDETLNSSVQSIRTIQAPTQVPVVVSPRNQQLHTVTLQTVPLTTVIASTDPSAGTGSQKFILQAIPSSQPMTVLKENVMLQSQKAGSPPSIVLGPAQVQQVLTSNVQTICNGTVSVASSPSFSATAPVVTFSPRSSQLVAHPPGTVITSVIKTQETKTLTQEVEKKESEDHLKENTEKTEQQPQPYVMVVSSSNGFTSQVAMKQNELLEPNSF
Outline: as §1

[6] = target: T5, EHF (Homo sapiens, UniProt Q9NZC4 1-300)
T5 sequence: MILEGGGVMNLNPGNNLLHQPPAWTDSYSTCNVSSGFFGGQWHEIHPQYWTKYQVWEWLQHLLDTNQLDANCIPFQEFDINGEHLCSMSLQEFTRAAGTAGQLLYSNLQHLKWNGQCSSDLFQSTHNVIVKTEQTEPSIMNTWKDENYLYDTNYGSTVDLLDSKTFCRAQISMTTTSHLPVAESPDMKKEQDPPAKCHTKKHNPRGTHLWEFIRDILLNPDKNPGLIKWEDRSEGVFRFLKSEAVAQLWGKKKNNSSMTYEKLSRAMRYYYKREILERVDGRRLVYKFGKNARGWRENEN
Outline: as §1

[7] = target: SPI1 (Homo sapiens, UniProt P17947 1-270)
Outline: as §1

[8] = target: SPIB (Homo sapiens, UniProt Q01892 1-262)
Sequence of SPIB (Q01892 whole entry): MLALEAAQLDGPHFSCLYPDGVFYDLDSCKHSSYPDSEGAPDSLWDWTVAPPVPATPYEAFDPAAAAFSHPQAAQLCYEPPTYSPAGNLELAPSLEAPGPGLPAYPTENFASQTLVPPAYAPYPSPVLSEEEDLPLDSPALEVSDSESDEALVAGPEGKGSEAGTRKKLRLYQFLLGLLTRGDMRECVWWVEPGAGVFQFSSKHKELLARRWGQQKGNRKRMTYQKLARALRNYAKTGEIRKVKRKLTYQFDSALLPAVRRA
Outline: as §1

[9] = target: T6, ELK3 (Homo sapiens, UniProt P41970 1-407)
T6 sequence: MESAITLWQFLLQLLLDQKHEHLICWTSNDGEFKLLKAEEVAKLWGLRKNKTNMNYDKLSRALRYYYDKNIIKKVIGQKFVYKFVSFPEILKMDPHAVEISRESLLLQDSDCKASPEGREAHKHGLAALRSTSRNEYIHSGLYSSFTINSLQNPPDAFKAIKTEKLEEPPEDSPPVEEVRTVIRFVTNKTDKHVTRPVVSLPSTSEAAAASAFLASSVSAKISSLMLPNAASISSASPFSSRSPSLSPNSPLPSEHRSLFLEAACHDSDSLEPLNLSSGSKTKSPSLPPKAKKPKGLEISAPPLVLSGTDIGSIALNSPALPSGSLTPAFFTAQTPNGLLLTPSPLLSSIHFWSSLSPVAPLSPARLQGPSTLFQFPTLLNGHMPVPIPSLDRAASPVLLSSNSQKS
Outline: as §1

[10] = target: T7, FEV (Homo sapiens, UniProt Q99581 1-238)
T7 sequence: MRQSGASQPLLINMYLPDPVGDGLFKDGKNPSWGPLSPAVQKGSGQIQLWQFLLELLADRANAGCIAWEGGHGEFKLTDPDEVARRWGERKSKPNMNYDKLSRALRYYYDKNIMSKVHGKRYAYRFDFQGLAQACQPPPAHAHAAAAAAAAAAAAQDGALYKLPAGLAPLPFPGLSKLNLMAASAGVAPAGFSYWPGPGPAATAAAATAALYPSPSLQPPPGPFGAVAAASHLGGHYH
Outline: as §1

[11] = target: ETV5 (Homo sapiens, UniProt P41161 1-510)
Sequence of ETV5 (P41161 whole entry): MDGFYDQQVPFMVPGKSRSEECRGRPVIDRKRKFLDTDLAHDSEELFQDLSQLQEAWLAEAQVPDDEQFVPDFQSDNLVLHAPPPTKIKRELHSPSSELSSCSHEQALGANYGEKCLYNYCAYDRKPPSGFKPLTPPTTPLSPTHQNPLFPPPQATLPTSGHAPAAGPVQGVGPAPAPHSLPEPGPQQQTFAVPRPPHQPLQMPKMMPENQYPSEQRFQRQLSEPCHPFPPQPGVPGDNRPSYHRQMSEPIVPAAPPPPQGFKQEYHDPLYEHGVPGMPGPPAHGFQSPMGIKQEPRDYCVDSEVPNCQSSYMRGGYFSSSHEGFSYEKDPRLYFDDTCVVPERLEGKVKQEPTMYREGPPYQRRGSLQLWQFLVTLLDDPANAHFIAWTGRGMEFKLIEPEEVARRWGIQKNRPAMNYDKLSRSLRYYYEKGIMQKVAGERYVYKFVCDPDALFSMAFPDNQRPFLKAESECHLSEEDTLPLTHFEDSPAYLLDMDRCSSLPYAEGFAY
Outline: as §1

[12] = target: T8, SPIC (Homo sapiens, UniProt Q8N5J4 1-248)
T8 sequence: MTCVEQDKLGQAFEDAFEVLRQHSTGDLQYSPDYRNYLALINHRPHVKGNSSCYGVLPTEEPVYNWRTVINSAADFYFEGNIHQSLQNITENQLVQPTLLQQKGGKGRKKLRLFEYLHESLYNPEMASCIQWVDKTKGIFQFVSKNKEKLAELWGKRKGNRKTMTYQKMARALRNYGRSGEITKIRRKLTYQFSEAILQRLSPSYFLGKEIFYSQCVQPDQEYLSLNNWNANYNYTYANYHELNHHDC
Outline: as §1

[13] = target: ELF4 (Homo sapiens, UniProt Q99607 1-663)
Sequence of ELF4 (Q99607 whole entry): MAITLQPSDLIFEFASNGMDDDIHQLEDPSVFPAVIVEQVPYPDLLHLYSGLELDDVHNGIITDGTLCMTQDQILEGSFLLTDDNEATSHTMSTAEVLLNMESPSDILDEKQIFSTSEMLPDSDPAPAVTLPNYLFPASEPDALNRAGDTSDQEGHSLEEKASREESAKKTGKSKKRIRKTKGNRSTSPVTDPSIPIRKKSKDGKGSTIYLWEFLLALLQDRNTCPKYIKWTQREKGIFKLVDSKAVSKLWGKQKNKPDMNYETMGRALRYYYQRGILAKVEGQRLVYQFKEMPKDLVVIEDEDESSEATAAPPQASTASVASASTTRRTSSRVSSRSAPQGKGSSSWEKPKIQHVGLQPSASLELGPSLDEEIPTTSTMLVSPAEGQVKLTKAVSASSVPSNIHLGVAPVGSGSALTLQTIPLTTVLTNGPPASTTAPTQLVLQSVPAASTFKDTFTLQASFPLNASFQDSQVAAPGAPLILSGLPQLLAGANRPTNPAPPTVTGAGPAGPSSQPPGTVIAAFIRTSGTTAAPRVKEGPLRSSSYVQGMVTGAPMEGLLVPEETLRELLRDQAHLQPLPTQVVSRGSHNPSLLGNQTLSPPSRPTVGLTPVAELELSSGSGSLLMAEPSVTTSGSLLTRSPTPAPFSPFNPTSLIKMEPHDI
Outline: as §1

[14] = target: T9, ELK4 (Homo sapiens, UniProt P28324-2 1-405)
T9 sequence: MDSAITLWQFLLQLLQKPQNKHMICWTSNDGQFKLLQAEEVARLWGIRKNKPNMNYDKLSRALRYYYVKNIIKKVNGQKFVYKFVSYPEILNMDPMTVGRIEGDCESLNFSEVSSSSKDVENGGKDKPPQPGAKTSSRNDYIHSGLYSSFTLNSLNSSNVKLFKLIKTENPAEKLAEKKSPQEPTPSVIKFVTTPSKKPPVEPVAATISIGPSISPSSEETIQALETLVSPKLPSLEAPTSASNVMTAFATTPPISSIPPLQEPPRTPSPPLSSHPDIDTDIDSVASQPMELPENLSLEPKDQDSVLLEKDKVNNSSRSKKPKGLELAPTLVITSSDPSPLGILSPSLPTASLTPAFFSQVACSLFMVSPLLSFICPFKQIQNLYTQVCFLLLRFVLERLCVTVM
Outline: as §1

[15] = target: T10, ETV2 (Homo sapiens, UniProt O00321 1-342)
T10 sequence: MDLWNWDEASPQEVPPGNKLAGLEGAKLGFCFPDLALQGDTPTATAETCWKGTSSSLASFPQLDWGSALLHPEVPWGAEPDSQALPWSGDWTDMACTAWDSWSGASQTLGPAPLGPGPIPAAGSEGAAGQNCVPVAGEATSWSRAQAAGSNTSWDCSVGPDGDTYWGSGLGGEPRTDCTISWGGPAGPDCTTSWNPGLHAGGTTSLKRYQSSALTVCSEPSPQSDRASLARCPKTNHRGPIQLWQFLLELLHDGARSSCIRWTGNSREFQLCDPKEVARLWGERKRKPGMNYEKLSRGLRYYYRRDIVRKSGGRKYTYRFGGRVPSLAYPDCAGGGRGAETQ
Outline: as §1

[16] = target: T11, ELF3 (Homo sapiens, UniProt P78545 1-371)
T11 sequence: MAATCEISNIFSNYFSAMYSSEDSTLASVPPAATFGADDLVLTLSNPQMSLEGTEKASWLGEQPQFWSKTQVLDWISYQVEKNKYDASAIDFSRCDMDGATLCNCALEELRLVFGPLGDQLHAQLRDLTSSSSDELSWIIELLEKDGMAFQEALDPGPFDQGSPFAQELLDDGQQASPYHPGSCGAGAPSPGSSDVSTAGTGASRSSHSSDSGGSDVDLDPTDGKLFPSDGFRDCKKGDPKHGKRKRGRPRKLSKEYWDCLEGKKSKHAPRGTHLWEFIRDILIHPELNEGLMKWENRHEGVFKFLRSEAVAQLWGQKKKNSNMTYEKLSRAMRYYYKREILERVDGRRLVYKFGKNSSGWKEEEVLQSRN
Outline: as §1

[17] = target: ETV1 (Homo sapiens, UniProt P50549 1-477)
Sequence of ETV1 (P50549 whole entry): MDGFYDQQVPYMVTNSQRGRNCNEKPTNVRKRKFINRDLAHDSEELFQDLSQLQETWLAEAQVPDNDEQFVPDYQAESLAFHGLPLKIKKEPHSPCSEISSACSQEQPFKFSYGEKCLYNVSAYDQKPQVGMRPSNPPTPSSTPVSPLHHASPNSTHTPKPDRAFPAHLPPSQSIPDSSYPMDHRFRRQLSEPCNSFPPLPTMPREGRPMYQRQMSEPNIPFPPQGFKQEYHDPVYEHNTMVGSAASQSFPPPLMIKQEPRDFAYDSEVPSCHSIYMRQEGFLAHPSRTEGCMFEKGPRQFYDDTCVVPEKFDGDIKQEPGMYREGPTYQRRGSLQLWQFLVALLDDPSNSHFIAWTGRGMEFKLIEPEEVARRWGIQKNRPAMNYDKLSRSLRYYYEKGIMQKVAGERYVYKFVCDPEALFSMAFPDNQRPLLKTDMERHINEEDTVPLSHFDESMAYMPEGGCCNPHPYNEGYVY
Outline: as §1

ACACCT
binding signal [1]: 1.1 fold enrichment (6-mer frequency, TF over GST control)
binding signal [2]: 1.09 fold enrichment (6-mer frequency, TF over GST control)
binding signal [3]: 1.04 fold enrichment (6-mer frequency, TF over GST control)
binding signal [4]: 1.12 fold enrichment (6-mer frequency, TF over GST control)
binding signal [5]: 1.07 fold enrichment (6-mer frequency, TF over GST control)
binding signal [6]: 1.13 fold enrichment (6-mer frequency, TF over GST control)
binding signal [7]: 1.09 fold enrichment (6-mer frequency, TF over GST control)
binding signal [8]: 1.03 fold enrichment (6-mer frequency, TF over GST control)
binding signal [9]: 1.06 fold enrichment (6-mer frequency, TF over GST control)
binding signal [10]: 1.03 fold enrichment (6-mer frequency, TF over GST control)
binding signal [11]: 1.03 fold enrichment (6-mer frequency, TF over GST control)
binding signal [12]: 1.04 fold enrichment (6-mer frequency, TF over GST control)
binding signal [13]: 1.11 fold enrichment (6-mer frequency, TF over GST control)
binding signal [14]: 1.1 fold enrichment (6-mer frequency, TF over GST control)
binding signal [15]: 1.03 fold enrichment (6-mer frequency, TF over GST control)
binding signal [16]: 1.03 fold enrichment (6-mer frequency, TF over GST control)
binding signal [17]: 1.13 fold enrichment (6-mer frequency, TF over GST control)

GATACG
binding signal [1]: 1.11 fold enrichment (6-mer frequency, TF over GST control)
binding signal [2]: 1.12 fold enrichment (6-mer frequency, TF over GST control)
binding signal [3]: 1.12 fold enrichment (6-mer frequency, TF over GST control)
binding signal [4]: 1.11 fold enrichment (6-mer frequency, TF over GST control)
binding signal [5]: 1.15 fold enrichment (6-mer frequency, TF over GST control)
binding signal [6]: 1.24 fold enrichment (6-mer frequency, TF over GST control)
binding signal [7]: 1.04 fold enrichment (6-mer frequency, TF over GST control)
binding signal [8]: 1.17 fold enrichment (6-mer frequency, TF over GST control)
binding signal [9]: 1.18 fold enrichment (6-mer frequency, TF over GST control)
binding signal [10]: 1.08 fold enrichment (6-mer frequency, TF over GST control)
binding signal [11]: 1.1 fold enrichment (6-mer frequency, TF over GST control)
binding signal [12]: 1.2 fold enrichment (6-mer frequency, TF over GST control)
binding signal [13]: 1.07 fold enrichment (6-mer frequency, TF over GST control)
binding signal [14]: 1.13 fold enrichment (6-mer frequency, TF over GST control)
binding signal [15]: 1.06 fold enrichment (6-mer frequency, TF over GST control)
binding signal [16]: 1.09 fold enrichment (6-mer frequency, TF over GST control)
binding signal [17]: 1.1 fold enrichment (6-mer frequency, TF over GST control)
